Data as given in PubChem BioAssay (NCI).
The panel holds about 83,000 compounds, 20% with a hit somewhere; the sample as a whole holds those more often.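 96-well plates, one dose, 48 hours. Percent growth reported; active if below 10.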 Values without a mark were called inactive. Calls of active or inactive are those of the source.

Tests used:
Experiment in all cases: NCI-60 one-dose screen, 48 h (100 = growth as untreated, 0 = no growth, -100 = all killed)
Details in all cases: 10 µM unless noted
NCI-H23 lung = tested on: NCI-H23 lung
NCI-H226 lung = tested on: NCI-H226 lung
NCI-H322M lung = tested on: NCI-H322M lung
HOP-62 NSCLC = tested on: HOP-62 NSCLC
NCI-H460 lung = tested on: NCI-H460 lung
HOP-92 NSCLC = tested on: HOP-92 NSCLC
NCI-H522 lung = tested on: NCI-H522 lung
A549/ATCC NSCLC = tested on: A549/ATCC NSCLC
786-0 renal = tested on: 786-0 renal
COLO 205 colon = tested on: COLO 205 colon
DU-145 prostate = tested on: DU-145 prostate
MALME-3M melanoma = tested on: MALME-3M melanoma
MDA-MB-231 breast = tested on: MDA-MB-231 breast
RXF 393 renal = tested on: RXF 393 renal
SF-268 CNS = tested on: SF-268 CNS
SF-295 CNS = tested on: SF-295 CNS
SF-539 CNS = tested on: SF-539 CNS
UACC-257 melanoma = tested on: UACC-257 melanoma
M14 melanoma = tested on: M14 melanoma
K-562 leukemia = tested on: K-562 leukemia

Structure (SMILES)	growth (NCI-H23 lung)	growth (NCI-H226 lung)	growth (NCI-H322M lung)	growth (HOP-62 NSCLC)	growth (NCI-H460 lung)	growth (HOP-92 NSCLC)	growth (NCI-H522 lung)	growth (A549/ATCC NSCLC)	growth (786-0 renal)	growth (COLO 205 colon)	growth (DU-145 prostate)	growth (MALME-3M melanoma)	growth (MDA-MB-231 breast)	growth (RXF 393 renal)	growth (SF-268 CNS)	growth (SF-295 CNS)	growth (SF-539 CNS)	growth (UACC-257 melanoma)	growth (M14 melanoma)	growth (K-562 leukemia)
O=c1ccccc(-c2ccc(-c3ccco3)cc2)c1O	19.1%	21.7%	21.6%	6.97% (active)	2.15% (active)	60.1%	27.3%	13.3%	10.6%	26.3%	19.7%	15.1%	40.2%	43.9%	11%	20.5%	-2.44% (active)	0.169% (active)	-2.99% (active)	
COc1cc2nc(N3CCCC3)nc(NCC3CCCCC3)c2cc1OC	57.3%	80.1%	50.1%	74.7%	-45% (active)	-16.9% (active)	-57.2% (active)	6.9% (active)	-82.5% (active)	-86.2% (active)	36.2%	-87.8% (active)	-39.9% (active)	-84% (active)	74.4%	-70.9% (active)	-84.2% (active)	-82.8% (active)	-79.3% (active)	-9.67% (active)
CCOc1nc(-c2ccccc2)cc2c(O)c(C(=O)N/N=C/c3ccc(O)cc3O)[nH]c(=O)c12	3.35% (active)	26.4%	42.2%	27.1%	61.6%	-12.1% (active)	10.8%	46.2%	14.4%	15.9%	23.4%		43.2%	-35.2% (active)	16.3%	19.3%	16%	-29.1% (active)	21.5%	31.5%
CN(C)CCCNc1c2ccccc2nc2ccccc12	93.3%	81.1%	110%	88.1%	97.7%	180%	93.7%	96.2%	88.6%	100%	101%	100%	85.2%	56.4%	92.9%		89.6%	104%	98%	96.8%
Cc1cc(N2CCCCC2)nc(NC2CCCC(Nc3ccnc4cc(Cl)ccc34)C2)n1 (stereo not given)	-15.5% (active)	-50.8% (active)	-48.7% (active)	-86.5% (active)	-64.9% (active)	-71.1% (active)	-54.6% (active)	-23.7% (active)	-96% (active)	-85.8% (active)	1.31% (active)	-86% (active)	-89.8% (active)	-81.2% (active)	-59.6% (active)	-76.7% (active)	-92.8% (active)	-90.9% (active)	-86.5% (active)	
COc1nc2c(c(=O)n1C)CN(Cc1ccccc1)C=N2	103%	109%	128%	94.2%	116%	21.2%	95.1%	87.6%	103%	107%	114%		119%	109%	106%	109%	116%	94.9%	101%	93.2%
CCOc1nc(-c2ccccc2)cc2c(O)c(C(=O)O)[nH]c(=O)c12	60.9%	101%	147%	98.2%	102%	28.2%	136%	108%	111%	118%	101%		104%	-10.5% (active)	99.2%	104%	94.6%	60.7%	102%	112%
N#Cc1c(N)n(CCNC(=O)c2ccccc2)c2nc3ccccc3nc12	103%	97.2%	121%	111%	117%	-17.4% (active)	84.2%	105%	92%	115%	134%	120%	112%		106%	121%	121%	97.9%	112%	87.8%
CN1CCN(c2ccc(Nc3c4ccccc4nc4ccccc34)cc2)CC1	105%	107%	120%	110%	104%	178%	99.7%	98.2%	102%	114%	111%	103%	105%	110%	107%		99.6%	103%	113%	105%
COc1ccc(Nc2c3c4c(cccc4[nH]c2=O)C(=O)c2ccccc2-3)cc1	4.11% (active)	17%	24.9%	28%	-44.4% (active)	15.5%	-20.4% (active)	20.6%	12.1%	-64.5% (active)	-20.9% (active)	41.1%	-20.5% (active)		21.4%	-52.4% (active)	-31.3% (active)	64.1%	11.7%	-19% (active)
O=C(Oc1cccnc1)c1ccsc1Nc1ccnc(C(F)(F)F)c1	35.4%	98.6%	104%	96%	105%	44.6%	44.8%	98.2%	108%	101%	108%	84.9%	63.2%	105%	42.6%		99.9%	76%	81.6%	25.7%
NC(=NCCCC1(c2ccccc2)CCCC1)Nc1ccc(Cl)cc1	44%	96.5%	36.2%	69.6%	-32.8% (active)	9.43% (active)	56.9%	63.1%	65.5%	-72.5% (active)	37.8%	-48.9% (active)	1.92% (active)	51.7%	58.5%	10%	51.3%	26.4%	-65.5% (active)	
O=C(COc1ccc(/C=C2\CSc3ccccc3C2=O)cc1)Nc1nccs1	61.1%	97.9%	87.9%	94.5%	107%	78.8%	7.48% (active)	100%	95.7%	117%	130%	77.8%	95.6%		99.6%	118%	111%	97.3%	89.6%	-14.2% (active)
O=C(COc1cccc(/C=C2\COc3ccc(Cl)cc3C2=O)c1)c1ccc(Cl)cc1	86.1%	88.1%	98.2%	73.7%	102%	66.3%	87.1%	100%	98%	116%	124%	77.5%	67.8%		94.4%	120%	87%	104%	82.4%	13.1%
NC(=NCCCOc1ccc(Cl)cc1)Nc1ccc(C(F)(F)F)cc1	33.4%	97.5%	34.9%	48.3%	18.4%	20.9%	42.5%	49.4%	53.4%	-67.1% (active)	20.4%	-49.3% (active)	10.1%	71.4%	46%	43.9%	48.7%	11.7%	-47.8% (active)	
COc1cc(Nc2cc(C)nc(N3CCN(c4ccnc5cc(Cl)ccc45)CC3)n2)cc(OC)c1	9.55% (active)	22.9%	8.83% (active)	10.1%	2.55% (active)	5.3% (active)	9% (active)	4.7% (active)	-13.1% (active)	-24.4% (active)	2.17% (active)		-35.1% (active)	4.88% (active)	15.1%	0.307% (active)	-16.9% (active)	49.2%	4.43% (active)	8.3% (active)
